Reference: PubChem BioAssay AID1745848 (National Center for Advancing Translational Sciences (NCATS), 2022)
Hit rate of the full screen: of about 2,100 compounds, about 940 (45%) were called active. About 48% were inconclusive and are not listed. The call rests on the fitted dose curve; in most records, active means well fitted inhibition curve with a large enough effect; inconclusive means small, poorly fitted or top-dose-only effect; inactive means no such curve, though single readings can be large or run the other way. So high a share suggests a set chosen from earlier hits. The list shows a part of the results.

Assay: Confirmatory qHTS for Inhibitors of ATXN expression; further: nearly all actives have a fitted effect of over 65% in size
Conditions: ATXN2-luciferase reporter cells, luminescence, 24 h; series mostly up to 11.5 µM
How it was run: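 A titration, incubated 24 h with reporter cells expressing ATXN2-luciferase. Luminescence (SteadyGlo) gives ATXN2 expression, multiplexed GF-AFC fluorescence gives viability; normalised to DMSO and medium-only wells.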
Potency means the concentration at half of the fitted maximal effect.

Potency, inactive:
NS(=O)(=O)c1ccc(N2N=C(c3ccccc3)CC2c2ccc(F)cc2)cc1 (stereo not given)
CSc1sc(-c2nnc(SCC(=O)Nc3ccc(Cl)cc3)n2C)c2c1C=CCC2
Cc1ccc(/C=C2\SC(=S)N(CCCC(=O)Nc3ccc(O)cc3)C2=O)cc1
O=C(NCCc1csc(-c2cccnc2)n1)c1cccc(Cl)c1

Potency, active:
COc1ccc(-c2csc(N(CCCN(C)C)C(=O)c3ccccc3Cl)n2)cc1 3.16 µM
Cc1cc(SCC(=O)N/N=C/c2ccc(O)cc2O)c(C)cc1Br 5.62 µM
Cc1cc(C)c2c(N)c3cccc(C)c3nc2n1 10 µM
O=C(Nc1nc(-c2ccc(F)c(F)c2)cs1)Nc1ccc(F)cc1F 1.41 µM
CC(Oc1ccc(Cl)cc1)C(=O)NNC(=S)NC(=O)c1ccco1 (stereo not given) 14.1 µM
CCCCOC(=O)/C=C\C(=O)NC(N)=O 17.8 µM
O=C(Nc1ccc(N2CCOCC2)c(Cl)c1)c1c(F)c(F)c(F)c(F)c1F 1.26 µM
NC(=O)N/N=C/c1c(O)ccc2oc3c(c12)CCCC3 14.1 µM
CC(=O)NC(c1ccc2ccccc2c1)c1ccc2cccnc2c1O (stereo not given) 0.141 µM
CCOC(=O)c1c(NC(=O)CSc2nnnn2-c2ccccc2)sc2c1CC(C)(C)NC2(C)C 3.55 µM
Cc1csc(NC(=O)COCC(=O)O)c1-c1nc2ccccc2s1 15.8 µM
COc1cc(C(=O)NC(=S)NNC(=O)c2cnccn2)cc(OC)c1OC 12.6 µM
COc1ccccc1CNc1nc(NCc2ccc(NC(C)=O)cc2)c2sccc2n1 3.16 µM
COc1ccc(C(=O)Nn2c(SCC(=O)c3ccccc3)nc3ccccc3c2=O)cc1 15.8 µM
COc1ccc2nc(C)cc(NCc3ccc(F)cc3)c2c1 3.98 µM
Oc1c(C(Nc2ccccn2)c2ccccn2)ccc2cccnc12 (stereo not given) 3.16 µM
O=C(OCCN1C(=O)c2cccc3c(N4CCOCC4)ccc(c23)C1=O)c1ccccc1Cl 5.01 µM
N#CC1=C(N)N2C(=C(C#N)C1c1cccc(Br)c1)Nc1ccccc12 (stereo not given) 3.16 µM
CCCCNC(=NCc1cccc(C(F)(F)F)c1)Nc1ccccc1 3.16 µM
O=C(c1cccc(Cl)c1)c1nn(-c2ccccc2)c(=O)cc1C(F)(F)F 31.6 µM
COc1ccc(F)cc1-c1cc(NC=O)c2ncc(-c3cccc(C(=O)N(C)C)c3)n2c1 3.55 µM
